Experimental data reported in PubChem BioAssay (EPA / NIEHS).
“And” between values parts separate entries of the source, which are not always exact repeats. Equal entries are not always repeated. Results filed as inconclusive are left out. Where a structure was tested more than once in an assay, its records may differ in their call. The source made the active and inactive calls. Rule for the calls, unless noted: active = hit-call score of the fitted dose curve at least 0.9, where 1 is the maximum; inconclusive = response in the unintended direction; inactive = score below 0.9.

Key:
[1] = read-out: xenobiotic metabolism (CYP1A2), CYP1A2 (gene 1544); experiment: CLD_CYP1A2_24hr: CellzDirect (CLD) Gene Expression Assay for xenobiotic metabolism (CYP1A2) at 24 hours (AID 2283683)
Procedure, shortened: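 CYP1A2 mRNA induction measured by quantitative nuclease protection (chemiluminescent) in human primary hepatocytes 24 h after multi-concentration chemical dosing with daily fresh solutions. DMSO (0.2%) baseline; positive-direction fitting; morphology-based cytotoxicity noted.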

[2] = read-out: ABC Transporter (ABCB1), ABCB1 (gene 5243); experiment: CLD_ABCB1_24hr: CellzDirect (CLD) Gene Expression Assay for ABC Transporter (ABCB1) at 24 hours (AID 2283684);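 for AC50: potency for increase in ABCB1 mRNA relative to DMSO vehicle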
Procedure, shortened: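 ABCB1 mRNA induction versus 0.2% DMSO vehicle was read by qNPA chemiluminescence at 24 h. Cultured human hepatocytes from two donor preparations received daily fresh dosing, and phase-contrast cytotoxicity calls were annotated alongside the data.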

[3] = read-out: Cytochrome P450 2B6 (Homo sapiens) (UniProt P20813); experiment: CLD_CYP2B6_24hr: CellzDirect (CLD) Gene Expression Assay for xenobiotic metabolism (CYP2B6) at 24 hours (AID 2283686)
Procedure, shortened: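 qNPA chemiluminescent measurement of mRNA at 24 hours in human primary hepatocyte cultures from two donor preparations, with daily fresh dosing and 0.2% DMSO vehicle as baseline. Morphology-based cytotoxicity flagged yes/no.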

[4] = read-out: alkyl and aryl transferase (GSTA2), GSTA2 (gene 2939); experiment: CLD_GSTA2_24hr: CellzDirect (CLD) Gene Expression Assay for alkyl and aryl transferase (GSTA2) at 24 hours (AID 2283693)
Procedure, shortened: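 GSTA2 transcript levels were quantified by quantitative nuclease protection assay in primary human hepatocytes 24 h after daily dosing with fresh solutions at multiple concentrations; 0.2% DMSO vehicle as baseline, cytotoxicity flagged morphologically.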

[5] = read-out: sulfotransferase (SULT2A), SULT2A1 (gene 6822); experiment: CLD_SULT2A_24hr: CellzDirect (CLD) Gene Expression Assay for sulfotransferase (SULT2A) at 24 hours (AID 2283694)
Procedure, shortened: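 mRNA is measured by qNPA: probe hybridisation, S1 nuclease digestion, chemiluminescence, in lysates from human primary hepatocytes harvested 24 h after daily dosing. Vehicle was 0.2% DMSO. Phase-contrast microscopy flagged cytotoxicity (yes/no).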

[6] = read-out: Cytochrome P450 3A4 (Homo sapiens) (UniProt P08684); experiment: CLD_CYP3A4_48hr: CellzDirect (CLD) Gene Expression Assay for xenobiotic metabolism (CYP3A4) at 48 hours (AID 2283698)
Procedure, shortened: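 CYP3A4 induction read by qNPA chemiluminescence after 48 h, with fresh dosing solutions on consecutive days, in cultured human hepatocytes (two donors). Vehicle 0.2% DMSO as baseline; microscopy-based cytotoxicity annotated yes/no alongside data.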

[7] = read-out: Cytochrome P450 2B6 (Homo sapiens) (UniProt P20813); experiment: CLD_CYP2B6_48hr: CellzDirect (CLD) Gene Expression Assay for xenobiotic metabolism (CYP2B6) at 48 hours (AID 2283699);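 note: actives raise transcript level above DMSO so potency reflects induction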
Procedure, shortened: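 CYP2B6 transcript induction, read by quantitative nuclease protection (S1 digestion, chemiluminescent detection) 48 h after dosing, is fitted upward against 0.2% DMSO. Cultured human liver primary cells, two donor preparations, received fresh chemical daily over multiple concentrations.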

[8] = CLD_ACTIN_48hr: CellzDirect (CLD) Gene Expression Assay for Baseline Control (Actin) at 48 hours (AID 2283702)
Procedure, shortened: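 Background-control actin mRNA read by qNPA chemiluminescence at 48 h. Human hepatocyte cultures from two donors received fresh multi-concentration chemical doses daily for two days; 0.2% DMSO served as vehicle baseline.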

[9] = read-out: xenobiotic metabolism (CYP1A1), CYP1A1 (gene 1543); experiment: CLD_CYP1A1_48hr: CellzDirect (CLD) Gene Expression Assay for xenobiotic metabolism (CYP1A1) at 48 hours (AID 2283705)
Procedure, shortened: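 CYP1A1 transcript measured by quantitative nuclease protection (chemiluminescent) 48 h after two daily treatments of human hepatocyte cultures, versus 0.2% DMSO. Morphology-based cytotoxicity flags accompany data; two donor preparations used.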

[10] = read-out: Glyceraldehyde-3-phosphate dehydrogenase (Homo sapiens) (UniProt P04406); experiment: CLD_GAPDH_48hr: CellzDirect (CLD) Gene Expression Assay for Baseline Control (Glyceraldehyde 3-phosphate dehydrogenase) at 48 hours (AID 2283706);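 note: active means higher GAPDH mRNA than DMSO vehicle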
Procedure, shortened: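 GAPDH baseline-control readout: qNPA chemiluminescent mRNA quantitation in human liver primary cells 48 h after daily dosing on two consecutive days, vehicle 0.2% DMSO; gain of signal fitted against DMSO, cytotoxicity flagged by phase-contrast morphology.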

[11] = read-out: organic anion transporter (SLCO1B1), SLCO1B1 (gene 10599); experiment: CLD_SLCO1B1_48hr: CellzDirect (CLD) Gene Expression Assay for organic anion transporter (SLCO1B1) at 48 hours (AID 2283707)
Procedure, shortened: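 SLCO1B1 transcript quantified by qNPA with chemiluminescent readout after 48 h of once-daily chemical exposure. Cultured human primary hepatocytes came from two donors, with 0.2% DMSO vehicle; positive-direction fitting against DMSO, cytotoxicity flagged by morphology.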

[12] = read-out: alkyl and aryl transferase (GSTA2), GSTA2 (gene 2939); experiment: CLD_GSTA2_48hr: CellzDirect (CLD) Gene Expression Assay for alkyl and aryl transferase (GSTA2) at 48 hours (AID 2283708);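 note: active means mRNA induction above DMSO vehicle baseline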
Procedure, shortened: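 GSTA2 mRNA quantified by qNPA chemiluminescence in human primary hepatocyte lysates after 48 h of daily fresh chemical dosing. Increases fitted against 0.2% DMSO vehicle baseline; cytotoxicity from morphology annotated yes/no.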

[13] = read-out: glucuronosyltransferase (UGT1A1), UGT1A1 (gene 54658); experiment: CLD_UGT1A1_48hr: CellzDirect (CLD) Gene Expression Assay for glucuronosyltransferase (UGT1A1) at 48 hours (AID 2283709);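 note: actives increase expression relative to DMSO so potency refers to induction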
Procedure, shortened: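 Quantitative nuclease protection assay (chemiluminescent) for UGT1A1 mRNA at 48 h in human hepatocyte cultures from two donors, redosed daily with fresh solutions. Induction fitted relative to 0.2% DMSO; phase-contrast morphology annotated cytotoxicity.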

[14] = STM_H9_CystineISnorm_perc: Stemina devTOX quickPredict H9 human embryonic stem cell (hESC)-based Assay for Cystine (CYSS) Metabolite Biomarker, Normalized (AID 2283713; active = hit-call score of the fitted dose curve at least 0.9, where 1 is the maximum; inactive = score below 0.9)
Procedure, shortened: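 Cells are held undifferentiated and treated for 72h, receiving fresh medium with compound every 24h. Cystine secreted during the final day is quantified by UPLC-HRMS against a labeled spike-in, then expressed relative to the DMSO vehicle median.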

[15] = STM_H9_OrnCyssISnorm_ratio: Stemina devTOX quickPredict H9 human embryonic stem cell (hESC)-based Assay for Ornithine (ORN):Cystine (CYSS) Ratio (AID 2283714)
Procedure, shortened: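 UPLC-HRMS of spent media: ORN/CYSS ratio of internal-standard-normalized percentages, DMSO (0.1%) baseline. Pluripotent H9 hESCs, 72h exposure, daily re-dosing with fresh media; last 24h media collected.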

[16] = CEETOX_H295R_MTT_cell_viability: Viability Assessment in the CeeTox HT-H295R MTT Assay (AID 2283718; active = hit-call score of the fitted dose curve at least 0.9, where 1 is the maximum; inactive = score below 0.9;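 for AC50: curve fitted both ways so AC50 may mark viability loss or gain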)
Procedure, shortened: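 Human H295R adrenal cells, prestimulated 48 h with 10 uM forskolin, were exposed 48 h to chemicals in 0.1% DMSO. Viability was measured in the same wells by MTT (0.5 mg/ml, 4 h, 37 C), absorbance 570/650 nm, as percent of controls.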

[17] = Tanguay_ZF_120hpf_ActivityScore_legacy: (Legacy) Oregon State University Tanguay Lab 120 Hour Post-fertilization zebrafish Assay Score for Activity (AID 2283742);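 for AC50: dechorionated Tropical 5D wild-type zebrafish embryos held singly per well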
Procedure, shortened: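 Dechorionated 5D embryos, one per well, static exposure 6–120 hpf, 28C, sealed and dark; final DMSO 0.64% (vol/vol). Brightfield binary scoring of mortality plus 18 endpoints; gain-of-signal fit versus DMSO baseline.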

[18] = read-out: Glyceraldehyde-3-phosphate dehydrogenase (Homo sapiens) (UniProt P04406); experiment: CLD_GAPDH_24hr: CellzDirect (CLD) Gene Expression Assay for Baseline Control (Glyceraldehyde 3-phosphate dehydrogenase) at 24 hours (AID 2283692)
Procedure, shortened: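 GAPDH baseline-control readout: qNPA chemiluminescent mRNA signal in human primary hepatocytes harvested 24 h after daily dosing, normalised to 0.2% DMSO with positive fitting direction; cytotoxicity annotated by phase-contrast morphology.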

[19] = read-out: xenobiotic metabolism (CYP1A2), CYP1A2 (gene 1544); experiment: CLD_CYP1A2_48hr: CellzDirect (CLD) Gene Expression Assay for xenobiotic metabolism (CYP1A2) at 48 hours (AID 2283703)
Procedure, shortened: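 Cytotoxicity was flagged yes/no from morphology, while CYP1A2 transcript induction was detected by qNPA chemiluminescence after a 48-hour exposure. Human primary hepatocyte cultures from separate donors received fresh dosing solutions daily over two days, with 0.2% DMSO as vehicle and baseline.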

[20] = read-out: glucuronosyltransferase (UGT1A1), UGT1A1 (gene 54658); experiment: CLD_UGT1A1_24hr: CellzDirect (CLD) Gene Expression Assay for glucuronosyltransferase (UGT1A1) at 24 hours (AID 2283696)
Procedure, shortened: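 UGT1A1 transcript induction was measured by quantitative nuclease protection assay (chemiluminescence) in human hepatocyte cultures 24 h after daily fresh dosing, with 0.2% DMSO as vehicle and baseline.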

Sequence of Glyceraldehyde-3-phosphate dehydrogenase (Homo sapiens) (P04406 whole entry, looked up): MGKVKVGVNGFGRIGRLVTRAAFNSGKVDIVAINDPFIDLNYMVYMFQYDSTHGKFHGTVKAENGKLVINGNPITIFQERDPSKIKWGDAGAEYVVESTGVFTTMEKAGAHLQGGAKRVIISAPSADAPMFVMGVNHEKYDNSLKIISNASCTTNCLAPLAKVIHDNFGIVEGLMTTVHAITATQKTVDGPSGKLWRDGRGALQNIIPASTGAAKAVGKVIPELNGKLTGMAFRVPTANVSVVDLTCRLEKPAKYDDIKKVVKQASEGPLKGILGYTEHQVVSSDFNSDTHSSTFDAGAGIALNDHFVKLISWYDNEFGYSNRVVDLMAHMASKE
Sequence of Cytochrome P450 3A4 (Homo sapiens) (P08684 whole entry, looked up): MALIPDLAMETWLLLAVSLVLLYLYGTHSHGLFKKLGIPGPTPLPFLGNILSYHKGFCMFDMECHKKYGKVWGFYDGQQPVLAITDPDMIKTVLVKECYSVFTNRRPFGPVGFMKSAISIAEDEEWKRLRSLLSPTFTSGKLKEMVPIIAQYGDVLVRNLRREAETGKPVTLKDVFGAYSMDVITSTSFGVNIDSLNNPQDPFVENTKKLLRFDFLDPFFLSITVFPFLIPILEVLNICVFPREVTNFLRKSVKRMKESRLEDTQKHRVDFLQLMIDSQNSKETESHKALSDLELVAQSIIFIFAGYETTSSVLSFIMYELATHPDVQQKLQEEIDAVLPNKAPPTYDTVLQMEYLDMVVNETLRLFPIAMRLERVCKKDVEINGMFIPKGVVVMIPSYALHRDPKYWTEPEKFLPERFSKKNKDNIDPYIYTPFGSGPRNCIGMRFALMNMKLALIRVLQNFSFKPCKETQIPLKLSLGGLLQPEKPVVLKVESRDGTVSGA

CC(C)OC(=O)Nc1cccc(Cl)c1
AC50 [1]: 2.34 µM (active)
outcome [2]: inactive
AC50 [3]: 7.72 µM (active)
outcome [4]: inactive
outcome [5]: inactive
AC50 [6]: 36.3 µM (active)
AC50 [7]: 20 µM (active)
outcome [8]: inactive
AC50 [9]: 5.09 µM (active)
outcome [10]: inactive
outcome [11]: inactive
outcome [12]: inactive
AC50 [13]: 12.8 µM (active)
AC50 [14]: 11.1 µM (active)
AC50 [15]: 11.7 µM (active)
outcome [16]: inactive
AC50 [17]: 39.2 µM (active)

Oc1cc(Cl)ccc1Oc1ccc(Cl)cc1Cl
outcome [1]: inactive
outcome [2]: inactive
outcome [18]: inactive
outcome [4]: inactive
outcome [5]: inactive
outcome [6]: inactive
outcome [8]: inactive
outcome [9]: inactive
outcome [10]: inactive
outcome [11]: inactive
outcome [12]: inactive
AC50 [14]: 81.2 µM (active)
AC50 [15]: 75.8 µM (active)
AC50 [16]: 23.4 nM (active)
outcome [16]: inactive
AC50 [17]: 41.4 µM (active) and 46.5 µM (active)
outcome [17]: inactive

Cc1[nH]c(=O)n(C(C)(C)C)c(=O)c1Cl
AC50 [1]: 20 µM (active)
outcome [2]: inactive
outcome [18]: inactive
outcome [6]: inactive
AC50 [7]: 4.85 µM (active)
outcome [8]: inactive
outcome [19]: inactive
outcome [12]: inactive
outcome [14]: inactive
outcome [17]: inactive

COP(=S)(OC)Oc1ccc([N+](=O)[O-])cc1
AC50 [1]: 2.07 µM (active)
outcome [2]: inactive
AC50 [3]: 5.28 µM (active)
outcome [5]: inactive
AC50 [6]: 8.47 µM (active)
AC50 [7]: 7.55 µM (active)
AC50 [9]: 12.2 µM (active)
outcome [11]: inactive
outcome [16]: inactive
outcome [17]: inactive

N#CN
outcome [1]: inactive
outcome [2]: inactive
outcome [18]: inactive
outcome [4]: inactive
outcome [5]: inactive
outcome [8]: inactive
outcome [9]: inactive
outcome [10]: inactive
outcome [12]: inactive
outcome [17]: inactive

O=C(O)C(F)(F)C(F)(F)C(F)(F)C(F)(F)C(F)(F)C(F)(F)C(F)(F)F
outcome [1]: inactive
outcome [2]: inactive
outcome [3]: inactive
outcome [18]: inactive
outcome [5]: inactive
AC50 [6]: 3.97 µM (active)
outcome [7]: inactive
outcome [8]: inactive
AC50 [9]: 0.0776 µM (active)
outcome [10]: inactive
outcome [11]: inactive
outcome [12]: inactive
outcome [14]: inactive
outcome [17]: inactive

[2H]C1([2H])[n+]2ccccc2-c2cccc[n+]2C1([2H])[2H]
outcome [1]: inactive
outcome [2]: inactive
outcome [18]: inactive
outcome [4]: inactive
AC50 [9]: 20 µM (active)
outcome [10]: inactive
outcome [12]: inactive

COC(=O)c1ccccc1S(=O)(=O)NC(=O)Nc1nc(C)nc(OC)n1
AC50 [1]: 3.08 µM (active)
outcome [2]: inactive
outcome [18]: inactive
outcome [4]: inactive
outcome [5]: inactive
outcome [20]: inactive
outcome [6]: inactive
outcome [8]: inactive
outcome [19]: inactive
outcome [10]: inactive
outcome [12]: inactive

CC(C)(C)C(O)/C(=C\c1ccc(Cl)cc1Cl)n1cncn1 (stereo not drawn)
AC50 [1]: 0.825 µM (active)
AC50 [2]: 29.4 µM (active)
outcome [4]: inactive
outcome [5]: inactive
AC50 [6]: 1.9 µM (active)
AC50 [7]: 0.983 µM (active)
AC50 [9]: 20 µM (active)
outcome [12]: inactive
AC50 [14]: 79.6 µM (active)
AC50 [15]: 74.4 µM (active)
outcome [16]: inactive
AC50 [17]: 94.2 µM (active)

COP(=O)(OC)OC=C(Cl)Cl
outcome [1]: inactive
outcome [2]: inactive
outcome [18]: inactive
outcome [4]: inactive
outcome [5]: inactive
outcome [6]: inactive
outcome [7]: inactive
outcome [8]: inactive
outcome [9]: inactive
outcome [10]: inactive
outcome [11]: inactive
outcome [12]: inactive
outcome [17]: inactive

Cc1cc(C)nc(NC(=O)NS(=O)(=O)c2ccccc2C(=O)OC2COC2)n1
outcome [1]: inactive
outcome [2]: inactive
outcome [18]: inactive
outcome [4]: inactive
outcome [5]: inactive
outcome [7]: inactive
outcome [8]: inactive
outcome [10]: inactive

CCS(=O)(=O)c1cccnc1S(=O)(=O)NC(=O)Nc1nc(OC)cc(OC)n1
outcome [1]: inactive
outcome [2]: inactive
outcome [4]: inactive
outcome [5]: inactive
AC50 [6]: 20 µM (active)
outcome [7]: inactive
outcome [8]: inactive
outcome [19]: inactive
AC50 [9]: 2.37 µM (active)
outcome [10]: inactive
outcome [11]: inactive
outcome [12]: inactive
outcome [13]: inactive
outcome [16]: inactive
